SMILES strings stand for the structures. Out of some 38,000 compounds screened, about 1,200 (3.2%) showed an effect of 50% or more. The median lay at about -58%. What follows is part of a selection rich in strong results, with near analogues and random picks from the rest.

This assay has as its system Plasmodium falciparum. Nature of the assay: Calibr Malaria Delayed Death Assay SOP. Particulars: concentration 4.99e-06 (unit not given; other assays of the set use mol/L). More on the design: scale not given: in the data most compounds retested in dose-response had high values. The assay is classed as functional, organism-based.
In the case of `COc1cccc(-c2n[nH]cc2CNC2CCC(O)CC2)c1.Cl` (stereo not drawn), the “Percent Effect” value is on record as -76.02%.
The figure for `CC(C)[C@H](NC(=O)NC1CCS(=O)(=O)C1)C(=O)NCc1ccc(Cl)cc1` (stereo partly drawn) is -111.5%; for `Cc1ccccc1C1(CN)CCCCC1` it is 91.14%.
The figure for `CCN(CCN1CCOCC1)C(=O)c1cccnc1` is -63.54%; for `CCN1CCC2(CC1)CC(NC(=O)c1c[nH]cn1)c1ccccc1O2` (stereo not drawn) it is -75.27%.
The figure for `c1ccc(-n2cnnc2CCCN2CCOCC2)cc1` is -26.23%; for `CC(C(=O)NC1CC1)S(=O)(=O)Cc1csc(-c2cccs2)n1` (stereo not drawn) it is -95.03%.
`O=C1CC(N2CCN(c3ccccc3O)CC2)C(=O)N1Cc1cccs1` (stereo not drawn): the “Percent Effect” value is -172.2%.
For `CC(C#N)CN(C)C(=O)CCNC(=O)OCC(F)(F)F` (stereo not drawn), the “Percent Effect” value amounted to -88.17%.
As for `Cc1c(COC(C)C)cccc1NC(=O)N1CC[C@H](O)C1`, the “Percent Effect” value is on record as -81.26%.
With `CN(Cc1ccccc1)C(=O)CCNS(=O)(=O)c1cccnc1` the figure was -47.09%; with `Nc1nc2c(c(NC(=O)Nc3cccc(Cl)c3)n1)CCCC2`, -1.173%; with `CN(CC1CCN(CCO)CC1)CC(O)c1ccc(F)c(F)c1` (stereo not drawn), 76.36%.
For the compound `CCn1c(=O)nc(N)c2c(-c3ccc(OC)cc3)csc21`, the “Percent Effect” value was -67.94%.
The figure for `CN(C)S(=O)(=O)N1CCCC(c2cccc(Cc3ccccc3F)n2)C1` (stereo not drawn) is -73.25%.
For the compound `COc1c(C)cnc(CN(C)C2CCCCC2)c1C`, the “Percent Effect” value is given as 76.34%.
The figure for `Clc1ccc2c(c1)C=C(CNC1CCc3ncnn3C1)CO2` (stereo not drawn) is -63.09%; for `CCc1[nH]c2c(CNc3cncc(C(=O)N(C)C)n3)cc(F)cc2c1C` it is -100.3%.
Turning to `CCSc1ccc(C(=O)NCCc2nnc(-c3ccco3)[nH]2)cn1`, the “Percent Effect” value is given as -77.1%.
The figure for `CC(C)NC(=O)C1CN(C(=O)Cc2ccccc2)CC12CCOCC2` (stereo not drawn) is -95.53%.
On to `Cc1nn(CC(=O)O)c(C)c1NS(=O)(=O)c1cc2ccccc2s1`, for which the “Percent Effect” value is on record as -90.75%.
The figure for `O=C(NCc1ccccc1-n1cccn1)N1CCN2CCCCC2C1` (stereo not drawn) is -71.32%; for `COc1ccccc1S(=O)(=O)NCC(c1cccn1C)N(C)C` (stereo not drawn) it is 10.47%.
With `Cc1cc(F)ccc1N1CCC(N2C[C@@H](C)[C@@](C)(O)C2)CC1` the figure was 37.17%; with `CCNC(=O)CCN1CCCC1c1cccc2c1OCCO2` (stereo not drawn), 51.42%; with `COc1ccccc1-c1ncc(CN2CCCC(CCC(N)=O)C2)s1` (stereo not drawn), -45.2%.
Turning to `CCOc1cccc(C(C)NCc2ccc(OC)c(OC)c2OC)c1` (stereo not drawn), the “Percent Effect” value turned out to be 77.1%.
The figure for `Cc1cccc(CN2CC3(CCN(Cc4ccco4)CC3)OCC2=O)n1.O=C(O)C(F)(F)F.O=C(O)C(F)(F)F` is -46.8%.

The values are drawn from ChEMBL document CHEMBL3988442, “University of Dundee, Small-Polar-MMV Screening Library” (2021).
